From PubChem
Only a selection was taken, and hits are over-represented in it overall.
nsP2pro inh = blocks chikungunya virus nsP2 protease peptide cleavage | FRET peptide cleavage, nsP2pro, fluorescence 1 h | Potency, µM (highest dose often 24.9 µM), hits mostly inhibitors | AID 1964107 | 1.1% of 31,000 active | Q8JUX6; note: nearly all actives have a fitted effect of over 60% in size
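Enzyme 150 nM, substrate 2.5 uM (both final); Tris-HCl 10 mM pH 8.0 + 0.01% Tween 20; cpd up to 25 uM, 7 pts; 15 min preinc., 1 h RT; fluorescence ex 525/em 598.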
nsP2 cell sec = secondary cell-based test for CHIKV nsP2 protease inhibitors; cell-based CHIKV nsP2 protease reporter assay; AID 1964100; Potency, µM (titrated, usually from 51.1 µM), actives largely listed as inhibitors; shares compounds with nsP2pro inh; 10% of 450 active; note: nearly all actives have a fitted effect of over 70% in size
NSP2 full ctr = inhibits full-length CHIKV NSP2 enzyme. Potency, µM (series often up to 50.7 µM), most hits filed as inhibitors. Full-length CHIKV NSP2 protease enzymatic counterscreen. 39% of 410 active. shares compounds with nsP2pro inh. AID 1964101; note: nearly all actives have a fitted effect of over 65% in size
Furin counter = human furin inhibition, counterscreen for nsP2pro inhibitors | shares compounds with nsP2pro inh | Recombinant human furin enzymatic counterscreen, fluorogenic substrate | Potency, µM (series often up to 50.6 µM), usual class: inhibitors | 6% of 410 active | AID 1964102
Target sequence (P09958 whole entry, looked up): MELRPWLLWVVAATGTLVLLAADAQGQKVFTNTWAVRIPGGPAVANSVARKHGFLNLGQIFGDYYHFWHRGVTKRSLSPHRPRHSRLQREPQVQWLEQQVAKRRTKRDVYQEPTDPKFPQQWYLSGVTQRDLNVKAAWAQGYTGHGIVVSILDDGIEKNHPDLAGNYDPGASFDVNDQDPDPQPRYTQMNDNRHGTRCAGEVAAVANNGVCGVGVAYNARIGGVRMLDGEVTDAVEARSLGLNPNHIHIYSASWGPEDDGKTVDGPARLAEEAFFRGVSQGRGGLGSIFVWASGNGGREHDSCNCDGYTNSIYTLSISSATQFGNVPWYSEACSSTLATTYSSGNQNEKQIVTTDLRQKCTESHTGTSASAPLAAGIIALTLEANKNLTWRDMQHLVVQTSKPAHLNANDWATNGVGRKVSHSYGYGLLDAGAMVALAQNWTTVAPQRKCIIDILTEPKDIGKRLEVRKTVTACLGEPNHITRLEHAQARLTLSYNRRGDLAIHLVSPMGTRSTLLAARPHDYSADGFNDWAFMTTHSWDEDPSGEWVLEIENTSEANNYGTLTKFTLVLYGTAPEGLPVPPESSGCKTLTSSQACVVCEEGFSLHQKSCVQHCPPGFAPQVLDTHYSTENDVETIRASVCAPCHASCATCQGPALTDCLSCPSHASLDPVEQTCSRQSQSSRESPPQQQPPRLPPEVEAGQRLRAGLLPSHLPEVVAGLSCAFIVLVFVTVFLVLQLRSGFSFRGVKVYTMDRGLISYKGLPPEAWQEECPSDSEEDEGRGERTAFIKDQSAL
nsP2 NS23 pep = blocks CHIKV nsP2 protease cleavage of endogenous NS2/3 peptide. Purified CHIKV nsP2 protease, endogenous NS2/3 peptide cleavage. Potency, µM (doses to about 51 µM), usual class: inhibitors. 34% of 410 active. shares compounds with nsP2pro inh; note: nearly all actives have a fitted effect of over 55% in size
Papain cs = selectivity counter-screen for CHIKV nsP2 protease inhibitors: papain; shares compounds with nsP2pro inh; purified papain protease activity, enzymatic inhibition; Potency, µM (series often up to 51 µM), hits mostly inhibitors; 5% of 410 active; AID 1964104
nsP2pro confirm = confirmation of CHIKV nsP2 protease inhibitors | shares compounds with nsP2pro inh | CHIKV nsP2 protease enzymatic activity, qHTS | Potency, µM (titrated, usually from 25.5 µM), usual class: inhibitors | 43% of 410 active | AID 1964105; note: nearly all actives have a fitted effect of over 75% in size
HCV NS3 counter = HCV NS3/4A protease inhibition, counterscreen. shares compounds with nsP2pro inh. HCV NS3/4A protease biochemical counterscreen. Potency, µM (highest dose often 50.9 µM), actives largely listed as inhibitors. 20% of 410 active; note: nearly all actives have a fitted effect of over 55% in size
Each line names hits and unclear results; the compound was inactive in the other large screens (follow-up assays come after a bar, where shown). Calls come from the whole dose curve.

OCC1OC(Oc2cc(O)c3c(c2)OC(c2ccc(O)cc2)C(O)C3)C(O)C1O (stereo unspecified)	none
CCS(=O)(=O)N[C@@H]1CN(Cc2ccccc2)C[C@H]1CN(C)C	none
CCCCS(=O)c1sc2nc(-c3cccs3)cc(-c3ccccc3)c2c1N (stereo unspecified)	nsP2pro inh 7µM | nsP2 cell sec inactive | NSP2 full ctr inactive | Furin counter inactive | nsP2 NS23 pep inactive | Papain cs inconclusive | nsP2pro confirm 14.2µM | HCV NS3 counter inactive
CCOC(=O)c1ccc2nc(C)cc(Nc3cccc(C(=O)O)c3)c2c1	none
CC1=C(C(=O)Nc2cc(Cl)ccc2Cl)C(c2ccco2)C2=C(CCCC2=O)N1 (stereo unspecified)	none
CC(C)=CCc1ccc(Oc2c(O)cc(C)cc2CO)c(C(=O)O)c1O	none
COC(=O)CCSCc1ccc(-c2onc(C)c2NC(=O)OC(C)c2ccccc2Cl)cc1 (stereo unspecified)	none
CCC(C)C1NC(=O)C2CCCN2C(=O)C(C(C)C)NC(=O)c2ccccc2NC(=O)C(Cc2ccc(O)cc2)NC(=O)C(C)NC(=O)C(C(C)O)NC1=O (stereo unspecified)	none
Cc1ccc(-c2ccccc2CN2CCN(C(=O)Nc3ccccc3)CC2)cc1Cl	none
CC(C)c1cccc(C(C)C)c1O	none
COc1ccc(C(=O)Nc2cnc(-c3ccc(Cl)cc3)nc2)cc1	none
C[C@H](C(=O)N1CCSCC1)C1CC[C@@]2(C)Cc3sc(Nc4c(Cl)cccc4Cl)nc3[C@@H](C)[C@@H]2[C@H]1O (stereo partly specified)	none
COC(=O)C[C@@H]1C(C(=O)O)=CO[C@@H](O[C@@H]2O[C@H](CO)[C@@H](O)[C@H](O)[C@H]2O)/C1=C\COC(=O)/C=C\c1ccccc1	none
CC(CO[C@@H]1O[C@H](COC(=O)/C=C/c2ccc(O)c(O)c2)[C@@H](O)[C@H](O)[C@H]1O)C1(O)COC(=O)C1 (stereo partly specified)	nsP2pro inh inconclusive | nsP2 cell sec inactive | NSP2 full ctr inactive | Furin counter inactive | nsP2 NS23 pep inactive | Papain cs inactive | nsP2pro confirm inactive | HCV NS3 counter inactive
CC(CCc1ccc(O)cc1)NCC(O)c1ccc(O)cc1 (stereo unspecified)	none
Cc1cc(C)nc(NC(=S)N2CCN(c3ccc(Cl)c(C(F)(F)F)c3)CC2)c1	none
CC(C)n1nc(C#Cc2ccccc2)c2c(N)ncnc21	nsP2pro inh 4.42µM | nsP2 cell sec inactive | NSP2 full ctr inconclusive | Furin counter inconclusive | nsP2 NS23 pep inconclusive | Papain cs inactive | nsP2pro confirm 7.98µM | HCV NS3 counter inconclusive
C=C(C)C(=O)O[C@H]1[C@H]2C(=C)C(=O)O[C@@H]2/C=C(\CO)CC/C=C(/C=O)[C@@H]1O	none
COc1ccc(S(=O)(=O)Nc2cnccc2C(=O)Nc2nc(-c3ccccc3)cs2)cc1	none
O=C(NCc1cccnc1)c1nc(-c2ccc(Cl)cc2)c2ccccn12	none
Cc1cc(OCCCS(C)(=O)=O)cc(C)c1-c1cccc(COc2ccc(C3=CC(=O)NS3=O)cc2)c1 (stereo unspecified)	none
C1Cc2[nH]nc(-c3nn[nH]n3)c2C1	nsP2pro inh 8.8µM | nsP2 cell sec inactive | NSP2 full ctr 9.2µM | Furin counter inconclusive | nsP2 NS23 pep inconclusive | Papain cs inactive | nsP2pro confirm 6.3µM | HCV NS3 counter inactive
CCCCN(C)C(=O)Cn1nc(-c2ccncc2)ccc1=O	none
Cc1ccc(C)c(SC2=NS(=O)(=O)c3cc(C(=O)NCc4ccccc4)ccc32)c1	none
CC(=O)NCc1nnc2n1C(C(=O)NC1CCCCCC1)CC2 (stereo unspecified)	none
COc1cccc(CN(C)c2ccc([S+](=O)([O-])Nc3nccs3)cc2)c1O	none
C=C1C(=O)OC2CC3(C)C(CC12)C(C)=CC(O)C3OC(C)=O (stereo unspecified)	none
Cc1ccc(C(=O)Oc2ccc(-c3nc4ccccc4[nH]3)cc2)cc1Br	none
COc1ccccc1CN1CCC(CN(CC(C)C)C(=O)C2C=CCN2)CC1 (stereo unspecified)	none
CC(C)(C)n1nc(-c2ccc(Cl)cc2)c2c(N)ncnc21	none
CC(C)(C)OC(=O)N1CCN(c2ccc(NCc3cccc(-c4ccc(C#N)cc4)n3)cc2)CC1	none
COc1ccc(CCN(C)CCCOc2nsc(-c3ccccc3)n2)cc1OC	none
CC1(C)O[C@H]2CC(=O)OC[C@]23[C@H]2CC[C@@]4(C)[C@H](c5ccoc5)OC(=O)[C@H]5O[C@]54[C@]2(C)C(=O)C[C@@H]13	none
Cc1ccc(S(=O)(=O)Nc2cnccc2C(=O)Nc2nc(-c3ccc(Cl)cc3)cs2)cc1	none
Cc1cc(F)ccc1-c1nc(NCCN=C(N)NC#N)nc2c1ccc(=O)n2-c1c(F)cccc1F	none
CCc1noc(-c2cn(C3CCCN(C(=O)c4ccc(C(C)(C)C)cc4)C3)nn2)n1 (stereo unspecified)	none
CC12CCC3c4ccc(O)cc4CCC3C1CC(OC1OC(C(=O)O)C(O)C(O)C1O)C2O (stereo unspecified)	none
COCCN1C(=O)CS(=O)C12CCN(S(=O)(=O)c1ccccc1)CC2 (stereo unspecified)	none
O=C(NCc1nnc2n1C(C(=O)N1CCCC1)CC2)Nc1cccnc1 (stereo unspecified)	none
COCC1CN(C)CC12CCN(Cc1cccnc1)CC2 (stereo unspecified)	none
O=c1[nH]c2ccccc2n1CCN1CCN(c2cccc(C(F)(F)F)c2)CC1	none
